Screening data: PubChem BioAssay, Corson Lab, School of Medicine, Indiana University
This is one part of a sample in which hits are shown more often than they occur.
FECH inh: inhibitors of human ferrochelatase, primary screen, biochemical, purified FECH, Ni-mesoporphyrin absorbance; Ferrochelatase, mitochondrial (Homo sapiens), P22830; AID 1671448, 2021; Ni-mesoporphyrin absorbance 550 nm; 20,000 tested, 3.3% active; calls only at 10 µM (by protocol);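 active means enzyme reaction rate more than 3 SD below the solvent-only control wells on the same plate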;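 further: lower slope than DMSO wells means FECH inhibition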
Target sequence (P22830 whole entry, looked up): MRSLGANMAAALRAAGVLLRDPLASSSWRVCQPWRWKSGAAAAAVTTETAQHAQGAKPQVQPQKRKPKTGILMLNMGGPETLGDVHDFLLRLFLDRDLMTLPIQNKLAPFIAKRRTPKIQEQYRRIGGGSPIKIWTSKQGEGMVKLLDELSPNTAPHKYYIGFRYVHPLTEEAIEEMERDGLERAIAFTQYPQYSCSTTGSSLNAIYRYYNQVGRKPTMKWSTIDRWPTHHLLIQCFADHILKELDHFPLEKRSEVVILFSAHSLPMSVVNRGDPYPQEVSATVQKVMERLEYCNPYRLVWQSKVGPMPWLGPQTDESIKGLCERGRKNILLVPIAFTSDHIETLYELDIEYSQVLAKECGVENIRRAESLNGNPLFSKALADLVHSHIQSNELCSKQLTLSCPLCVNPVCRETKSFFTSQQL
* marks the source's active call; other numbers are inactive results; i = inactive; + = active, no number.

SMILES | FECH inh
CCC(CC)C(=O)Nc1ccc(Nc2nc(C)cc(N3CCCC3)n2)cc1 | i
Cc1ccc(C(=O)Nc2nc3n(n2)C(c2ccccc2Cl)C=C(c2ccc(C)cc2)N3)cc1 (centres undefined) | i
COC(=O)CC1=CC(=O)N(CC(=O)Nc2cccc(C(F)(F)F)c2)c2ccccc2N1 | i
CCC(=O)Nc1ccccc1-c1nnc(SCC(=O)Nc2cc(Cl)ccc2C)[nH]c1=O | i
CCOc1ccc(NCc2cc(=O)n3[nH]c(-c4ccc(C(C)(C)C)cc4)nc3n2)cc1 | +
CCc1nc(C)c(C(=O)NCCCc2nc3ccc(C)cc3o2)o1 | i
CO[C@@H]1c2ccccc2C2(CCN(CCCn3cnnn3)CC2)[C@H]1O | i
O=C(Nc1ccccc1)N1CCC(n2cnc3cccnc32)CC1 | +
Clc1ccc(Nc2nc(NCC3CCCO3)nc3c2cnn3-c2ccccc2)cc1 (centres undefined) | +
CC(C)CCNC(=O)C(=O)NCc1n[nH]c(=O)c2ccccc12 | i
Cc1ccc(C2=CC(c3ccccc3Cl)n3nc(NC(=O)c4ccccc4)nc3N2)cc1 (centres undefined) | i
NS(=O)(=O)c1ccc(NC(=O)CSc2nc3c(c(=O)[nH]2)CCCC3)cc1 | +
Cc1cccc(C(=O)Nc2nc3n(n2)C(c2ccccc2Cl)C=C(c2ccc(Cl)cc2)N3)c1 (centres undefined) | i
O=C(O)c1ccc(CN2CC(=O)N3CCCC3C2=O)cc1 (centres undefined) | i
CCOc1ccc(NC(=O)CN2CCCN(Cc3ccc(OC)cc3)S2(=O)=O)cc1 | i
CCCc1cc(=O)n2[nH]c(CNc3c(C)cccc3C)nc2n1 | i
Cc1ccc(S(=O)(=O)Nc2cnc(N3CC=C(c4ccccc4C)CC3)c(C(=O)O)c2)cc1 | +
Cc1ccc(C2=CC(c3ccc(F)cc3)n3nc(NC(=O)c4ccccc4F)nc3N2)cc1 (centres undefined) | i
O=C1CC(c2n[nH]c(Cc3ccccc3)n2)CN1Cc1cccnc1 (centres undefined) | i
Cc1ccc(NC(=O)CN2CCCN(Cc3ccccc3)S2(=O)=O)cc1 | i
CSc1ccccc1-c1cc(C)nc(N)n1 | i
Cc1ccc(N(CC(=O)NCC(C)Oc2cccnc2)S(C)(=O)=O)cc1 (centres undefined) | i
COc1ccccc1C(=O)Nc1cccc(OCc2cc(=O)n3cc(Cl)ccc3n2)c1 | +
O=S(=O)(CCn1cc(CCc2ccccc2)nn1)N1CCCC1 | i
CC(=O)Nc1nc2n(n1)C(c1ccc(Cl)cc1)C=C(c1ccc(Cl)cc1)N2 (centres undefined) | i
SMILES | FECH inh
Cc1cc(Sc2ccc(N)cc2)n2nc(C)nc2n1 | i
CC(C)n1cnc2nc(CSc3ccccc3NC(=O)COc3ccccc3F)cc(=O)n21 | +
COc1cccc(-c2cc(N3CCN(S(=O)(=O)c4ccc(Br)cc4)CC3)ncn2)c1 | i
COc1ccc(S(=O)(=O)N2CCC(n3c(C(F)(F)F)nc4cccnc43)CC2)cc1OC | +
COc1cc(NC(=O)CN(C)C(C)c2nccs2)ccc1Cl (centres undefined) | i
Cc1cc(C)cc(NC(=O)CN2CCN(Cc3ccc(F)cc3Cl)S2(=O)=O)c1 | i
O=C1CC(c2cccc3nsnc23)c2c(n[nH]c2-c2ccco2)N1 (centres undefined) | i
O=C(N[C@H]1CCC[C@H]1Cc1ccc(F)cc1)c1cc2n(n1)CCNC2 | i
CCCc1cc(=O)n2[nH]c(CNc3ccccc3F)nc2n1 | +
COc1ccc(-n2nc(CC(C)C)nc2Cn2cccn2)cc1 | i
Cc1c(Cl)cccc1Nc1c(-c2ccc3c(c2)CCCC3)c(=O)c1=O | i
CC(C)CC(=O)Nc1nc2n(n1)C(c1c(F)cccc1Cl)C=C(c1ccccc1)N2 (centres undefined) | +
CCOc1cccc(CN2CCC(Cc3nnc(SC)n3C)CC2)c1O | i
CCOC(=O)c1ccc(NC(=O)CN2CCCN(Cc3cccc(F)c3)S2(=O)=O)cc1 | i
COc1ccc(NC(=O)CN2c3ccc(Br)cc3-c3ccccc3S2(=O)=O)cc1 | i
COc1ccc(C(=O)N(Cc2nc3nc(C)cc(C)n3n2)c2ccccc2)cc1 | i
O=S(=O)(Cc1ccccc1)NCCn1c(-c2ccccc2)nc2cccnc21 | i
Cc1ccc(C2=CC(c3ccccc3Cl)n3nc(NC(=O)c4cccc(Cl)c4)nc3N2)cc1 (centres undefined) | +
Cc1cccc(N(Cc2nc3nc(C)cc(C)n3n2)C(=O)C(C)(C)C)c1 | i
CCCNCc1cc(=O)n2[nH]c(NCc3ccc(Cl)cc3)nc2n1 | i
CCc1ccc2c(c1)-c1ccccc1S(=O)(=O)N2CC(=O)Nc1ccccc1C(=O)N1CCCC1 | i
CC(C)NC(=O)c1nc[nH]c1C(=O)NC1CCCc2ccccc21 (centres undefined) | i
Cc1ccc(-c2nc3cccnc3n2CCNS(=O)(=O)c2cccc(Cl)c2)cc1 | +
O=C(NC1CC1)C1CCCN(C2CCN(CCOc3ccccc3)CC2)C1 (centres undefined) | i
Cc1ccc(C2=CC(c3ccc(F)cc3)n3nc(NS(=O)(=O)c4ccc(C)cc4)nc3N2)cc1 (centres undefined) | i
SMILES | FECH inh
CCOc1ccc(N(Cc2nc3nc(C)cc(C)n3n2)C(=O)C(C)(C)C)cc1 | i
O=C(CN1CCCN(Cc2cccc(F)c2)S1(=O)=O)Nc1ccc(F)cc1 | i
COc1cccc(-c2[nH]ncc2C(=O)N2CCC3(CCNC(=O)CC3)CC2)c1 | i
CCc1c(C)nc2ncnn2c1Sc1ccc(NC(=O)c2cccc(C)c2)cc1 | i
O=C(NC(CCn1ccnc1)c1ccccc1)c1cc2n(n1)CCNC2 (centres undefined) | i
CCOc1ccc(-c2nc(CSc3nc(C)cc(=O)[nH]3)c(C)o2)cc1OC | i
Cc1cc(Nc2ccc(OC(=O)c3ccncc3)cc2)n2nc(-c3cccnc3)nc2n1 | i
O=S(=O)(NCCn1c(-c2ccccc2)nc2cccnc21)c1cccc(Cl)c1 | i
COc1ccc(Cl)cc1S(=O)(=O)NCc1nc2cccnc2n1C1CCCC1 | i
CC(=O)Nc1cccc(-c2nc(CC3CCN(C)CC3)no2)c1 | i
CCc1nc2nc(C)[nH]n2c(=O)c1NC(=O)Nc1cccc(Cl)c1 | i
COc1ccc(NC(=O)NCCn2c(-c3ccncc3)nc3cccnc32)cc1 | i
Cn1c(=O)c2c(-c3ccc(F)cc3)c(NCc3ccccc3)oc2n(C)c1=O | i
CCCc1cc(Sc2ccc(NC(=O)Nc3cccc(OC)c3)cc2)n2ncnc2n1 | +
COc1ccc(S(=O)(=O)N2CCN(c3nc(C)cc(N4CCCC4)n3)CC2)cc1OC | i
Cc1cc(C)c(CN2CCCN(Cc3ccccc3)S2(=O)=O)c(C)c1 | +
Cc1ccc(CN2c3ccccc3-c3nc(SCC(=O)Nc4ccc(F)c(F)c4)ncc3S2(=O)=O)cc1 | i
Cc1ccccc1Nc1nc(NCCC(C)C)nc2c1cnn2-c1ccccc1 | i
CCc1c(C)nc2ncnn2c1Sc1ccc(NS(=O)(=O)c2cc(Cl)ccc2OC)cc1 | +
